The campaign covered roughly 310,000 compounds. About 14,000 (4.5%) showed an effect of 50% or more. The effect is printed as a negative number. The list comes from a sample in which strong results are over-represented; it also holds similar structures and randomly drawn compounds.

Experimental findings from paper PMC4336329 (PLoS ONE, 2015) are described below.
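Also: peak tail current of the secondary pulse compared with the same well before compound.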

The target in this experiment is human ether-à-go-go-related gene (hERG) potassium channel (human, UniProt Q12809). Nature of the experiment: primary screen, population patch clamp on CHO cells stably expressing hERG; higher = less effect of the substance.
Chain of human ether-à-go-go-related gene (hERG) potassium channel (Q12809 whole entry, looked up): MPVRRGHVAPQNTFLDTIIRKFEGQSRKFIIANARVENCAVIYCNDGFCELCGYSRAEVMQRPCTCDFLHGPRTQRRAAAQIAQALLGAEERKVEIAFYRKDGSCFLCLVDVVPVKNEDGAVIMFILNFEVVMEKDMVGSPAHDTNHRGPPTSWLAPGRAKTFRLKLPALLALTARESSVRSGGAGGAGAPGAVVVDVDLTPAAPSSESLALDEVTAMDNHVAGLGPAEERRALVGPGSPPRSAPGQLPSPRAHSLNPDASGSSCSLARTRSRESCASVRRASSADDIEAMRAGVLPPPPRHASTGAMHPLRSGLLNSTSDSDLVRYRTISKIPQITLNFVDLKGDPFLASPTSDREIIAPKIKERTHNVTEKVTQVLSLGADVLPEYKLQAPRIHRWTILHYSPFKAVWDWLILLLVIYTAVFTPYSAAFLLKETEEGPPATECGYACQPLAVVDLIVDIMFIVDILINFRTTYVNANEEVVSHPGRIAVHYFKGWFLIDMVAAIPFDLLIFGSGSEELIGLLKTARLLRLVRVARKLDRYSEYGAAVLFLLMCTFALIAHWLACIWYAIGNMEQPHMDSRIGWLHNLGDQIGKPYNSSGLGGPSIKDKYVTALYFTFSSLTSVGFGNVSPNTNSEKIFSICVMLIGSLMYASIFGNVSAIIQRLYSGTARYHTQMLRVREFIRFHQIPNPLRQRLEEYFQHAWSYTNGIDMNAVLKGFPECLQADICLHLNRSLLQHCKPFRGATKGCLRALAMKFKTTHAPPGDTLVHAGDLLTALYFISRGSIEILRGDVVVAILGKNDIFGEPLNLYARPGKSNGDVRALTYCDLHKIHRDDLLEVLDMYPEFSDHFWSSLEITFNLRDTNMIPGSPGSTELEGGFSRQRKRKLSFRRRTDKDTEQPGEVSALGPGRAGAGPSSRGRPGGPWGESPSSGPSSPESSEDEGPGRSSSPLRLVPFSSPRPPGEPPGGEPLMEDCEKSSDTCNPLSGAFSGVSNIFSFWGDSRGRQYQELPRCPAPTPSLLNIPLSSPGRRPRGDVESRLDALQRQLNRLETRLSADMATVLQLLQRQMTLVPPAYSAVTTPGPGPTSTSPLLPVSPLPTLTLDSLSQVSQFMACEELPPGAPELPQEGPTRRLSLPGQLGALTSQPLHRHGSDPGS
`COc1ccc(S(=O)(=O)N2CCOCC2)cc1NC(=O)CSc1cccc[n+]1[O-]`: the “hERG current change (%, negative = inhibition) at 10uM” value is recorded as -3%.
As for `CC(C)C1CCN(C(=O)C2CCC(=O)N(CCc3ccc(Cl)cc3)C2)CC1` (stereo not shown), the figure is -52.6%.
With `CCOC(=O)c1c(CN2CCOCC2)oc2ccc(OC)cc12`, the “hERG current change (%, negative = inhibition) at 10uM” value is reported as -7.29%.
Consider `COc1cc(NC(=O)c2cccnc2SC)cc(OC)c1`, for which the “hERG current change (%, negative = inhibition) at 10uM” value is listed as 10.2%.
Take `CCCc1ccc(OCC(O)CN2CCN(C(=O)OCC)CC2)cc1.Cl` (stereo not shown): the “hERG current change (%, negative = inhibition) at 10uM” value was -52.2%.
In the case of `COc1ccc(CN2CCCN(S(=O)(=O)c3ccc(Br)cc3)CC2)cc1` it was -74.4%; in that of `O=C(Cn1nc(CNc2ccc(Cl)cc2)[n+]2c1CCCCC2)c1ccc(Br)cc1.[Br-]`, -61.6%.
As to `COc1cccc(-c2ccc(NC(=O)C3CCCN(Cc4ccc(CO)o4)C3)cc2)c1` (stereo not shown), the “hERG current change (%, negative = inhibition) at 10uM” value was 2.83%.
In the case of `N=c1c(-c2nc3ccccc3[nH]2)cc(C(=O)c2ccco2)nn1-c1ccccc1` it was -59.5%.
In the case of `Cc1ccc(NC2=NC(=S)N(CC#N)C23CCCCC3)cc1`, the “hERG current change (%, negative = inhibition) at 10uM” value is -6.19%.
As for `COC(=O)c1c(NC(=O)C(C)(C)C)sc2c1CCN(Cc1ccccc1)C2.Cl`, the figure is -34.7%; as for `CCC(C)N(C(=O)COc1ccccc1C(=O)NCc1ccccc1)C1CCS(=O)(=O)C1` (stereo not shown), -39.2%; as for `Cc1ccc2oc(=O)cc(CN3CCCCC3)c2c1`, 15.9%.
In the case of `O=[N+]([O-])c1ccc(C(O)CN2CCN(c3ccccc3)CC2)cc1` (stereo not shown) it was -50.3%; in that of `CN(C)c1nc2n(c(=O)n1)CCO2`, 20.3%.
As for `Cc1noc(C)c1C(=O)OCC(=O)c1cc(C)n(Cc2ccccc2Cl)c1C`, the figure is -7.65%; as for `O=C(CCN1CCN(c2ccccc2)CC1)c1ccc(Br)cc1`, -55.1%.
With `CN(C)c1ccc(/C=C(/NC(=O)c2ccccc2)C(=O)NCCN2CCOCC2)cc1`, the “hERG current change (%, negative = inhibition) at 10uM” value came to 4.15%.
As for `CC(=O)c1cccc(CN2CCC(n3nccc3NC(=O)CCOc3ccccc3)CC2)c1`, the figure is -3.2%; as for `CC(C)(C)c1ccc(C(=O)NCCN2CCCC2)cc1.Cl`, -6.48%; as for `CC(C(N)=O)N1CC(c2ccc(Cl)cc2)CC1=O` (stereo not shown), -10.8%.
As for `COc1ccccc1C(=O)C1CCCN(C(=O)c2cccc(Cn3cccn3)c2)C1` (stereo not shown), the figure is -13%.
As for `CCN(CC)CCCNC(=O)c1cn(CC)c2ccc(S(=O)(=O)N3CCc4ccccc4C3)cc2c1=O`, the figure is -52.9%; as for `Fc1ccccc1N1CCN(C2CCCN(Cc3ccccc3C(F)(F)F)C2)CC1` (stereo not shown), -5.91%; as for `O=C(COC(=O)c1ccc([N+](=O)[O-])cc1)Nc1cccnc1Cl`, -1.85%.
With `NC(=O)COc1ccc(C(=O)NCC2(N3CCOCC3)CCCCC2)cc1`, the “hERG current change (%, negative = inhibition) at 10uM” value was found to be 6.98%.
In the case of `Cc1ccc(N2CCN(C(=O)c3ccccc3F)CC2)c(C)c1` it was -8.81%; in that of `C/C(=N\O)c1c(O)cc(-c2ccccc2)n(-c2ccccc2)c1=O`, 8.56%.
In the case of `O=C1CCN(Cc2ccc(Br)cc2)CCN1[C@H](CO)c1ccccc1` it was -3.45%; in that of `CSc1ccc(CN(C)C(C)C(=O)NCc2ccccc2)cc1` (stereo not shown), -32.8%.
For `CCCCc1ccc(-c2nc(-c3ccncc3)no2)cc1`, the “hERG current change (%, negative = inhibition) at 10uM” value is on record as 16%.
In the case of `O=Nc1ccc(NOC(=O)c2ccccc2)cc1` it was 5.89%; in that of `CC(c1nc2ccccc2n1Cc1ccccc1)N1CCCCC1` (stereo not shown), -65%; in that of `CCc1ccccc1NC(=O)CNC(=O)CSC(=S)N1CCCC1`, -3.17%.
Take `Cc1cc(C)c(S(=O)(=O)N(CC(=O)NCc2cccnc2)C2CCCCC2)c(C)c1`: the “hERG current change (%, negative = inhibition) at 10uM” value is recorded as -37.4%.
As for `COc1ccc(C(=O)Nc2nc3ccccc3[nH]2)cc1S(=O)(=O)N1CCOCC1`, the figure is -70.1%.
As for `COc1ccc(/C=C/C(=O)OCC(=O)Nc2cc(S(=O)(=O)N(C)C)ccc2Cl)cc1`, the figure is 28.4%; as for `CCOc1ccc(NC(=O)CN2CCN(CC(=O)Nc3cccc(F)c3)CC2)cc1`, -86.3%; as for `COCCn1nnnc1C(C(C)C)N1CCN(C(=O)c2ccco2)CC1.Cl` (stereo not shown), -1.29%.
As for `CCOC(=O)C1CCCN(C(=O)c2sc3nc(-c4ccc(F)cc4)cn3c2C)C1` (stereo not shown), the figure is -72.9%; as for `CCCN1CCN(CC(O)COC(c2ccc(OC)cc2)c2ccc(OC)cc2)CC1.O=C(O)C(=O)O` (stereo not shown), -30.2%.
With `COc1ccc(OCC(=O)N2CCN(c3nnc(-c4ccc(C)cc4)c4ccccc34)CC2)cc1`, the “hERG current change (%, negative = inhibition) at 10uM” value is listed as -44.9%.
As for `O=C(OCC(=O)N1CCCC1)c1ccc(NS(=O)(=O)c2cccs2)cc1O`, the figure is 17.1%.
As for `CCc1cc2c(CN3CCN(CC)CC3)cc(=O)oc2cc1O`, the figure is -8.81%; as for `COc1ccc(S(=O)(=O)NCc2ccncc2)cc1NC(=O)c1ccccc1C`, -36.6%.
As for `CCC(=O)c1c[nH]c(C(=O)NCc2ccccc2OC)c1`, the figure is -6.15%.
With `Cc1ccc2nc(N(CCCN(C)C)C(=O)c3ccc(S(=O)(=O)N4CCc5ccccc5C4)cc3)sc2c1.Cl`, the “hERG current change (%, negative = inhibition) at 10uM” value came to -25.3%.
As for `CCC(C)[C@H](NC(=O)N1CC(=O)Nc2ccccc21)C(=O)N1CCC[C@@H]1C(=O)O` (stereo partly shown), the figure is 13.5%.
As for `CCn1c(SCC(=O)Nc2nc3ccc(OC)cc3s2)nnc1-c1ccoc1C`, the figure is -32.3%; as for `Cc1cc(C(=O)N2CCC(C)CC2)on1`, 1.18%; as for `CN(C(=O)CC1C(=O)NCCN1Cc1cccc(F)c1F)C1CC(C)(C)NC(C)(C)C1` (stereo not shown), 26.1%.
With `COc1ccc(NC(=S)N(CCN(C)C)Cc2cccs2)cc1`, the “hERG current change (%, negative = inhibition) at 10uM” value is reported as -33.9%.
As for `CCN1CCN(C(=O)c2ccc(OCC(=O)Nc3ccc(F)cc3)c(OC)c2)CC1`, the figure is -14.9%; as for `CCOC(=O)COc1ccc(Oc2nc(C)cc(OC)n2)nn1`, -7.8%.
As for `COc1ccc(N(CC(=O)NCc2ccc(Cl)cc2)S(=O)(=O)c2c(C)noc2C)cc1`, the figure is 15.1%.
In the case of `CCOc1ccccc1N1CCN(C(=O)NCc2ccc(Cl)cc2)CC1` it was -14.6%; in that of `Cc1ccccc1NC(=S)NCC(c1cccnc1)N1CCOCC1` (stereo not shown), -4.07%.
For the compound `COc1ccc(NC(=O)c2ccc(Cl)nc2)cc1S(=O)(=O)N1CCCCC1`, the “hERG current change (%, negative = inhibition) at 10uM” value is on record as -59%.
As for `COc1ccc(OC)c(NC(=O)c2ccc(Cl)cc2)c1`, the figure is -5.32%.
In the case of `CC1(c2ccccc2)NC(=O)N(CC(=O)Nc2ccccc2C(=O)NC2CC2)C1=O` (stereo not shown) it was -22.5%.
As to `COCCCN1C(=O)C(O)=C(C(C)=O)C1c1cccc(F)c1` (stereo not shown), the “hERG current change (%, negative = inhibition) at 10uM” value is recorded as 7.18%.
`COc1ccc(NC(=O)Nc2nc3c(s2)CCCC3)cc1`: the “hERG current change (%, negative = inhibition) at 10uM” value was -26.8%.
As for `CCOCc1nnc(NC(=O)CSCc2ccccc2)s1`, the figure is -1.7%; as for `COc1ccc(Cl)cc1NC(=O)C(C)Sc1nncn1C` (stereo not shown), 0.256%.
For the compound `CCN(Cc1ccc2c(c1)OCO2)C(=O)CSc1nc(C)nc2sc(C)c(C)c12`, the “hERG current change (%, negative = inhibition) at 10uM” value is listed as -5.76%.
In the case of `CCC(=O)N1CCN(c2nc(CC)nc3sc4c(c23)CCCC4)CC1` it was -71.7%; in that of `O=C(COc1ccccc1)Nc1nonc1NC(=O)COc1ccccc1`, -12.8%.
As for `CCOCCCNCc1ccc(OCc2ccccc2Cl)cc1`, the figure is -46.9%.
As for `Cn1cnnc1SCc1ccc(C(=O)N/N=C/c2cccs2)cc1`, the figure is 4.87%; as for `COc1ccc(-n2cc(CNCc3cccnc3)c(-c3cccc(F)c3)n2)cc1`, -47.7%.
Turning to `COc1ccc(C(=O)N2CCN(CCNC(=O)C(=O)Nc3ccc(Br)cc3)CC2)cc1`, the “hERG current change (%, negative = inhibition) at 10uM” value is recorded as -80%.
As for `N#C/C(=C(\O)Cc1ccccc1)c1nc2ccccc2[nH]1`, the figure is 15.6%.
As for `COc1ccccc1NC(=O)CSc1nnc(C)n1Cc1ccccc1`, the figure is -34.5%; as for `CCCCCCCCCCOC(=O)Cn1c(COc2ccccc2)[n+](C)c2ccccc21.[Cl-]`, -76.1%; as for `C=CCSC1=C(C#N)C2(CCCCC2)C(C#N)C(=O)N1` (stereo not shown), -3.87%.
As for `COC(=O)/C(=C/c1c[nH]c2ccccc12)NC(C)=O`, the figure is 6.31%.
Regarding `CC(=O)Nc1sc(C)c(C)c1C(=O)OCC(=O)N(CC(C)C)c1c(N)n(Cc2ccccc2)c(=O)[nH]c1=O`, the “hERG current change (%, negative = inhibition) at 10uM” value is recorded as -1.37%.
As for `O=C(CNC(=O)c1ccc(OC(F)F)cc1)NCC1(N2CCOCC2)CCCCC1`, the figure is -68.5%; as for `CC(C)(OC(=O)c1ccc(F)cc1)c1cc2ccccc2c(=O)o1`, 3.1%; as for `CCN(CC)S(=O)(=O)c1cc(C)c(C)cc1OCC(=O)NC1CCCC1`, -23.1%.
Regarding `O=C(c1cccc(Cl)c1)C1CCCN(Cc2ccon2)C1` (stereo not shown), the “hERG current change (%, negative = inhibition) at 10uM” value was -26.3%.
Take `CC(C)Cn1nc(C(=O)OCC(=O)NCC(F)(F)F)c2ccccc2c1=O`: the “hERG current change (%, negative = inhibition) at 10uM” value is reported as -78.2%.
As for `CCN(C(=O)c1cc2c(=O)n3ccccc3nc2n1CCCOC)C1CCCCC1`, the figure is -2.32%; as for `COc1ccccc1NS(=O)(=O)c1ccc(O)c(C(=O)OCC(=O)c2ccc(Cl)cc2Cl)c1`, 23.4%.
`O=C(c1cn[nH]c1)c1cc(F)ccc1O`: the “hERG current change (%, negative = inhibition) at 10uM” value is -2.62%.
